Laboratory results published in ChEMBL document CHEMBL4296182, “CO-ADD screening of NIH NCI Diversity Set V”.
For part of these data: Potency and affinity values are given separately.

Assays:
Staphylococcus aureus = assay: Antibacterial activity against Staphylococcus aureus MRSA ATCC 43300 (CO-ADD:GP_020); MIC in CAMBH media using NBS plates, by Resazurin F(560/590); assay type: functional; details: Concentration 20 uM, ASSAY_TEST Inhibition of Bacterial Growth, detection method Resazurin, Fluorescence (ex560/em590), MEDIA CAMHB, plate type 384well, CORNING #3640, time 18 hr
Acinetobacter baumannii = assay: Antibacterial activity against Acinetobacter baumannii ATCC 19606 (CO-ADD:GN_034); MIC in CAMBH media using NBS plates, by Resazurin F(560/590); assay type: functional; details: Concentration 20 uM, ASSAY_TEST Inhibition of Bacterial Growth, detection method Resazurin, Fluorescence (ex560/em590), MEDIA CAMHB, plate type 384well, CORNING #3640, time 18 hr
Escherichia coli = assay: Antibacterial activity against Escherichia coli ATCC 25922 (CO-ADD:GN_001); MIC in CAMBH media using NBS plates, by Resazurin F(560/590); assay type: functional; details: Concentration 20 uM, ASSAY_TEST Inhibition of Bacterial Growth, detection method Resazurin, Fluorescence (ex560/em590), MEDIA CAMHB, plate type 384well, CORNING #3640, time 18 hr
Klebsiella pneumoniae = details: Concentration 20 uM; ASSAY_TEST Inhibition of Bacterial Growth; detection method Absorption (OD600); MEDIA CAMHB; plate type 384well; NBS; CORNING #3640; time 18 hr
Candida albicans = details: 20 µM
Cryptococcus neoformans = details: Concentration 20 uM; ASSAY_TEST Inhibition of Fungal Growth; detection method Resazurin; Absorption (OD600-OD570); plate type 384well; NBS; CORNING #3640

| SMILES | Inhibition (Staphylococcus aureus) [%] | Inhibition (Acinetobacter baumannii) [%] | Inhibition (Escherichia coli) [%] | Inhibition (Klebsiella pneumoniae) [%] | Inhibition (Candida albicans) [%] | Inhibition (Cryptococcus neoformans) [%] |
| --- | --- | --- | --- | --- | --- | --- |
| CC(C)Cc1nnc(N)s1 | 5.28 | -16.63 | 6.53 | 28.97 | 1.43 | -13.23 |
| CC12C(=O)N(c3nccs3)C(=O)C1(C)C1CCC2O1 (stereo unspecified) | 6.57 | 6.5 | 7.81 | 14.08 | 2.65 | -13.24 |
| Nc1ccc(Oc2ccc(N)c([N+](=O)[O-])c2)cc1[N+](=O)[O-] | 19.29 | -5.09 | 4.4 | 9.85 | 10.1 | -3.81 |
| Cc1ccc(-c2cssc2=S)cc1 | -26.91 | -10.22 | -20.59 | 2.16 | 13.1 | 11.55 |
| OC(COc1ccc(Cl)cc1)CN1CCN(c2cccc(Cl)c2)CC1 (stereo unspecified) | 15.95 | -3.41 | 10.45 | 10.9 | -0.89 | -14.11 |
| CCCCn1c(OC(=S)N(CC)CC)cc(C)nc1=S | 3.12 | 15.13 | -6.8 | 13.25 | 7.15 | -2.34 |
| Sc1nc2ccccc2c2ccccc12 | -5.22 | -10.6 | 1.21 | 0.71 | 24.1 | 19.7 |
| CCCNC(=O)Nc1ccc(C)cc1C | 1.69 | 10.44 | -6.23 | 17.61 | 5.41 | -2.02 |
| OCC1(CO)COC2(CCCC2)N1 | 5.01 | 0.7 | 4.05 | 19.67 | -1.93 | -8.24 |
| CC(C)(C)NC1=NCCNC(c2ccccc2)=C1.CS(=O)(=O)O | -3.88 | 8.25 | 7 | 11.55 | 1.18 | -14.32 |
| C=CCNC(S)=NCC | 0.32 | -1.02 | 11.35 | 13 | 0.61 | -1.87 |
| CC1CC(C)(C)NC2(CCCC2)N1 (stereo unspecified) | 12.12 | -5.32 | 5.91 | 11.32 | -0.15 | -4.43 |
| CCOC(=O)Nc1c(Cl)n(C)c(=O)n(C)c1=O | -8.24 | 9.75 | -16.55 | 17.7 | 6.3 | 20.83 |
| Cc1ccc(NC(=S)NC(=O)c2ccccc2)cc1NC(=S)NC(=O)c1ccccc1 | 23.47 | -11.72 | 7.94 | 3.93 | -0.27 | 1.39 |
| CN(C)S(=O)(=O)N1C(=O)c2ccccc2C1=O | 5.4 | 12.12 | -0.21 | 11.91 | 5.89 | -1.33 |
| Cc1ccc(CC#N)c(-c2c(CC#N)ccc(C)c2C)c1C | 10.31 | -9.1 | 13.28 | 6.29 | 3.94 | -13.71 |
| NC(=O)c1ccccc1NC(=O)c1ccccc1Cl | -3.45 | -12.19 | 7.56 | 6.89 | 2.67 | -15.77 |
| Cn1cnc([N+](=O)[O-])c1Sc1n[nH]c(N)n1 | 6.38 | 14.39 | -1 | 1.75 | -0.83 | -4.45 |
| CCOc1ccc2sc(NS(=O)(=O)c3ccc(N)cc3)nc2c1 | -6.39 | -10.5 | 7.14 | 12.93 | 4 | -12.92 |
| COc1ccc(C2OC3=Nc4cc(C)c(C)cc4NC3=C2O)cc1 (stereo unspecified) | 19.36 | 6.66 | 1.83 | 7.32 | 1.04 | -7.87 |
| C#C[C@]1(O)CC[C@H]2[C@@H]3CCC4=Cc5oncc5C[C@]4(C)[C@H]3CC[C@@]21C [DANAZOL] | -10.91 | 2.93 | 12.68 | 6.03 | 0.72 | -10.04 |
